In PubChem BioAssay:
Values joined by “and” are separate entries in the source; they are usually repeats but may differ in a detail not shown here. Equal entries are not always repeated. Active and inactive are the calls of the source. Unless noted, no stated cut-off is given here; in the data, active means inhibition above about 80%; inactive means the rest.

Legend:
[1] = UWB1.289 ovarian carcinoma cell growth inhibition, synergistic combos for chromothripsis tumors, BGB or cisplatin combos (AID 1671456); details: UWB1.289 ovarian carcinoma cells, stronger effect = higher value;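 further: cells exposed to compound for four days; 0% = vehicle DMSO and 100% = killing by high DMSO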
[2] = LFS_MB_2R medulloblastoma cell growth inhibition, synergistic combos for chromothripsis tumors, cisplatin combos (AID 1671457); details: LFS_MB_2R medulloblastoma cells, stronger effect = higher value;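 further: cells exposed to compound for four days before readout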
[3] = MDA-MB-436 breast carcinoma cell growth inhibition, synergistic combos for chromothripsis tumors, BGB or cisplatin combos (AID 1671458; call rule not given here;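 further: cells exposed for 96 hours; 0% = vehicle DMSO and 100% = killing by high DMSO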); details: MDA-MB-436 breast carcinoma growth inhibition, drug combinations, stronger effect = higher value
[4] = UWB1.289_BRCA1 ovarian cancer growth, cell-based, BGB or cisplatin combinations (AID 1671459); details: UWB1.289 BRCA1 ovarian carcinoma, drug combinations, stronger effect = higher value
[5] = human astrocyte viability loss, single and combined drugs, cytotoxicity control for chromothriptic childhood tumor combination screen, cell-based, BGB or cisplatin IC20 combos (AID 1671460); details: Human astrocytes, drug combinations, stronger effect = higher value;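 further: cells exposed to compounds for 96 hours before viability readout; 0% = vehicle and 100% = killing control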
[6] = growth inhibition of BT084 medulloblastoma cells, cell-based, ICGC_MB145, cisplatin and BGB IC40 combos (AID 1671461); details: drug combinations, stronger effect = higher value;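 further: cells exposed to drugs for 96 hours; 0% = vehicle DMSO and 100% = high DMSO full killing control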
[7] = growth inhibition of RCMB18 medulloblastoma cells, cell-based, cisplatin and BGB IC40 combos (AID 1671462); details: stronger effect = higher value;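 further: cells exposed to compound for four days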
[8] = growth inhibition of CRL1545 osteosarcoma cells, cell-based, cisplatin and BGB IC20 combos (AID 1671464); details: stronger effect = higher value;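 further: cells exposed to compound for 96 hours before readout; 0% = vehicle DMSO and 100% = high DMSO killing control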
F380Y = assay: modulators of BK channel variants, profiling panel, selectivity assay, cell-based, U2OS BacMam, thallium flux, beta subunits (AID 1259406;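 active means thallium flux through the channel raised or lowered by more than 3 SD from vehicle-only wells, actives on both sides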;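 further: initial slope of Thallos dye fluorescence rise after thallium is added; log ratio against the mean of 0.3% DMSO vehicle wells on the same plate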); details: at 30 µM
F380Y/beta1 = assay: as above; details: at 30 µM
[9] = measured here: inhibition with BGB combination, at 0.05 µM
[10] = measured here: inhibition with cisplatin combination, at 0.05 µM
[11] = measured here: combination with cisplatin, at 0.5 µM
[12] = measured here: combination with cisplatin, at 5 µM
[13] = measured here: BGB combination, at 0.5 µM
[14] = measured here: BGB combination, at 5 µM
[15] = measured here: cisplatin combination, at 0.5 µM
[16] = measured here: cisplatin combination, at 5 µM
[17] = BGB combination, concentration series, at 5 µM
[18] = cisplatin combination, concentration series, at 5 µM
[19] = measured here: combo with BGB IC20, at 0.5 µM
[20] = measured here: combo with cisplatin IC20, at 0.5 µM
[21] = cisplatin combination, at 0.5 µM
[22] = measured here: BGB IC40 combination 0.05 uM, at 0.05 µM
[23] = measured here: BGB IC40 combination, at 0.05 µM
[24] = measured here: with BGB IC20 combination, at 0.5 µM
[25] = measured here: with cisplatin IC20 combination, at 0.5 µM

CCn1cc(C(=O)O)c(=O)c2cc3c(cc21)OCO3
inhibition ([1]; at 0.5 µM): 2.29% (inactive)
inhibition [1, 9]: -2.14%
inhibition [1, 10]: -6.63%
inhibition ([2]; at 0.5 µM): -21.9% (inactive)
inhibition [2, 11]: -20.2%
inhibition [2, 12]: -21.2%
inhibition ([3]; at 0.5 µM): -14.4% (inactive)
inhibition [3, 13]: -16.2%
inhibition [3, 14]: -18.6%
inhibition [3, 15]: -20.7%
inhibition [3, 16]: -20.6%
inhibition [4, 17]: -2.14%
inhibition ([4]; at 0.5 µM): 1.91% (inactive)
inhibition [4, 18]: 15.4%
inhibition ([5]; at 0.5 µM): -0.34% (inactive)
inhibition [5, 19]: 2.16%
inhibition [5, 20]: -8.86%
inhibition ([6]; at 0.5 µM): -9.83% (inactive)
inhibition [6, 21]: 15.9%
inhibition ([6]; cisplatin combination, at 5 µM): -11.8%
inhibition [6, 22]: 27.5%
inhibition ([6]; single agent, at 5 µM): -16.8%
inhibition ([7]; at 0.5 µM): -3.66% (inactive)
inhibition ([7]; cisplatin combo, at 5 µM): 2.43%
inhibition [7, 23]: -11.1%
inhibition [7, 11]: 16.7%
inhibition ([7]; single agent, at 5 µM): -9.78%
inhibition ([8]; at 0.5 µM): -6.67% (inactive)
inhibition [8, 24]: -7.74%
inhibition [8, 25]: -6.13%
inhibition ([8]; single agent, at 0.05 µM): 12.4%
inhibition ([8]; single agent, at 5 µM): 12.2%

Nc1nc2c(ncn2COC(CO)CO)c(=O)[nH]1
inhibition ([1]; at 0.5 µM): 8.41% (inactive)
inhibition [1, 9]: -10.6%
inhibition [1, 10]: 1.36%
inhibition ([2]; at 0.5 µM): 1.52% (inactive)
inhibition [2, 11]: 8.4%
inhibition [2, 12]: 102%
inhibition ([3]; at 0.5 µM): -1.05% (inactive)
inhibition [3, 13]: 1.08%
inhibition [3, 14]: 38.9%
inhibition [3, 15]: -7.9%
inhibition [3, 16]: 51.5%
inhibition [4, 17]: 35.4%
inhibition ([4]; at 0.5 µM): 7.28% (inactive)
inhibition [4, 18]: 66%
inhibition ([5]; at 0.5 µM): 19.3% (inactive)
inhibition [5, 19]: 14.4%
inhibition [5, 20]: 21.1%
inhibition ([6]; at 0.5 µM): 25.1% (inactive)
inhibition [6, 21]: 43%
inhibition ([6]; cisplatin combination, at 5 µM): 103%
inhibition [6, 22]: 16.9%
inhibition ([6]; single agent, at 5 µM): 107%
inhibition ([7]; at 0.5 µM): 15.7% (inactive)
inhibition ([7]; cisplatin combo, at 5 µM): 102%
inhibition [7, 23]: 12.8%
inhibition [7, 11]: 27.1%
inhibition ([7]; single agent, at 5 µM): 88.8%
inhibition ([8]; at 0.5 µM): 44.7% (inactive)
inhibition [8, 24]: 29.8%
inhibition [8, 25]: 52.1%
inhibition ([8]; single agent, at 0.05 µM): 3.9%
inhibition ([8]; single agent, at 5 µM): 93.9%
log fold change Tl+ flux (F380Y): -0.00258 (inactive)
log fold change Tl+ flux (F380Y/beta1): 0.0388 (inactive)

C#C[C@]1(O)CC[C@H]2[C@@H]3[C@H](C)CC4=C(CCC(=O)C4)[C@H]3CC[C@@]21C
log fold change Tl+ flux (F380Y): 0.0382 (inactive)
log fold change Tl+ flux (F380Y/beta1): 0.123 (active)

CC(=O)NS(=O)(=O)c1ccc(N)cc1
log fold change Tl+ flux (F380Y): -0.0156 (inactive)
log fold change Tl+ flux (F380Y/beta1): 0.00907 (inactive)

O=NN(CCCl)C(=O)NCCCl
inhibition ([1]; at 0.5 µM): -5.7% (inactive)
inhibition [1, 9]: -21%
inhibition [1, 10]: -12%
inhibition ([2]; at 0.5 µM): -21.9% (inactive)
inhibition [2, 11]: -14.5%
inhibition [2, 12]: -18.3%
inhibition ([3]; at 0.5 µM): -8.21% (inactive)
inhibition [3, 13]: -10%
inhibition [3, 14]: -8.63%
inhibition [3, 15]: -2.04%
inhibition [3, 16]: -6.22%
inhibition [4, 17]: 3.47%
inhibition ([4]; at 0.5 µM): -1.58% (inactive)
inhibition [4, 18]: 19.3%
inhibition ([5]; at 0.5 µM): 12.8% (inactive)
inhibition [5, 19]: 26.4%
inhibition [5, 20]: 2.42%
inhibition ([6]; at 0.5 µM): -12.6% (inactive)
inhibition [6, 21]: -0.565%
inhibition ([6]; cisplatin combination, at 5 µM): 5.72%
inhibition [6, 22]: 22.3%
inhibition ([6]; single agent, at 5 µM): 10.8%
inhibition ([7]; at 0.5 µM): -5.05% (inactive)
inhibition ([7]; cisplatin combo, at 5 µM): -0.239%
inhibition [7, 23]: -34.5%
inhibition [7, 11]: 22.9%
inhibition ([7]; single agent, at 5 µM): -38.3%
inhibition ([8]; at 0.5 µM): -14.2% (inactive)
inhibition [8, 24]: -17.2%
inhibition [8, 25]: -12.8%
inhibition ([8]; single agent, at 0.05 µM): -3.95%
inhibition ([8]; single agent, at 5 µM): 10.1%

Cc1ccnc2c1NC(=O)c1cccnc1N2C1CC1
inhibition ([1]; at 0.5 µM): -0.21% (inactive)
inhibition [1, 9]: -23.1%
inhibition [1, 10]: -13.9%
inhibition ([2]; at 0.5 µM): -7.48% (inactive)
inhibition [2, 11]: 3.86%
inhibition [2, 12]: -37.6%
inhibition ([3]; at 0.5 µM): -22.8% (inactive)
inhibition [3, 13]: -19.7%
inhibition [3, 14]: -27%
inhibition [3, 15]: -29.5%
inhibition [3, 16]: -14.1%
inhibition [4, 17]: -12.7%
inhibition ([4]; at 0.5 µM): -12.9% (inactive)
inhibition [4, 18]: -3.3%
inhibition ([5]; at 0.5 µM): -5.51% (inactive)
inhibition [5, 19]: -5.33%
inhibition [5, 20]: 4.46%
inhibition ([6]; at 0.5 µM): -28.8% (inactive)
inhibition [6, 21]: -7.59%
inhibition ([6]; cisplatin combination, at 5 µM): -3.69%
inhibition [6, 22]: -12.5%
inhibition ([6]; single agent, at 5 µM): -22.7%
inhibition ([7]; at 0.5 µM): -8.82% (inactive)
inhibition ([7]; cisplatin combo, at 5 µM): 24.6%
inhibition [7, 23]: -2.75%
inhibition [7, 11]: 5.5%
inhibition ([7]; single agent, at 5 µM): -19.9%
inhibition ([8]; at 0.5 µM): -10.3% (inactive)
inhibition [8, 24]: -9.73%
inhibition [8, 25]: -13%
inhibition ([8]; single agent, at 0.05 µM): -39.8%
inhibition ([8]; single agent, at 5 µM): 1.39%
log fold change Tl+ flux (F380Y): -0.00202 (inactive)
log fold change Tl+ flux (F380Y/beta1): 0.0188 (inactive)

O=NN(CCCl)C(=O)NC1CCCCC1
inhibition ([1]; at 0.5 µM): -3.74% (inactive) and -1.89% (inactive)
inhibition [1, 9]: -37.8% and -16.5%
inhibition [1, 10]: -17.9% and -15%
inhibition ([2]; at 0.5 µM): -23.1% (inactive) and -22.9% (inactive)
inhibition [2, 11]: -21.1% and -18.8%
inhibition [2, 12]: -70.5% and -18.7%
inhibition ([3]; at 0.5 µM): -40.6% (inactive) and -11.5% (inactive)
inhibition [3, 13]: -36.9% and -5.88%
inhibition [3, 14]: -35% and -10.4%
inhibition [3, 15]: -61.4% and -18.5%
inhibition [3, 16]: -41.1% and -14.2%
inhibition [4, 17]: -29.6% and 11.3%
inhibition ([4]; at 0.5 µM): -16.2% (inactive) and 2.2% (inactive)
inhibition [4, 18]: 3.2% and 10.4%
inhibition ([5]; at 0.5 µM): -9.22% (inactive) and 7.1% (inactive)
inhibition [5, 19]: -20% and 5.8%
inhibition [5, 20]: -3.02% and 3.4%
inhibition ([6]; at 0.5 µM): -34.8% (inactive) and -13.6% (inactive)
inhibition [6, 21]: -11.4% and -21.6%
inhibition ([6]; cisplatin combination, at 5 µM): 1.31% and -15.5%
inhibition [6, 22]: -11% and -18.6%
inhibition ([6]; single agent, at 5 µM): -27.6% and -16%
inhibition ([7]; at 0.5 µM): -19.6% (inactive) and -7.56% (inactive)
inhibition ([7]; cisplatin combo, at 5 µM): -8.32% and -2.07%
inhibition [7, 23]: 3.33% and -8.31%
inhibition [7, 11]: -12.9% and 7.07%
inhibition ([7]; single agent, at 5 µM): -26.9% and -32.7%
inhibition ([8]; at 0.5 µM): -41.9% (inactive) and 12.8% (inactive)
inhibition [8, 24]: -11.7% and 21.6%
inhibition [8, 25]: -60.6% and 8.43%
inhibition ([8]; single agent, at 0.05 µM): -56.9% and 27.3%
inhibition ([8]; single agent, at 5 µM): -2.19% and 10%
